Compounds with a hit are over-represented: about 27% of the library has one in this group of screens.
CYP2C9 inh: blockers of cytochrome P450 2C9 activity – biochemical, luminescence, ADME assay, primary screen | P11712 | CYP2C9 Supersomes, luciferin-H conversion | inhibition, % at 5 µM | hit rate 20% among 96,000 | AID 777, 2007;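 active means blocking of liver enzyme CYP2C9 beyond about 50% at 5 µM, limit read from the data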
Cav32 inh: Cav3.2 calcium influx blockers – cell-based, Fluo-4 calcium fluorescence, FDSS, MLSMR library, primary screen | Cav3.2-expressing cells; stronger effect = lower value | B-score at 10 µM | hit rate 4% among 100,000 | AID 449739, 2010;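 active means single-dose well whose peak fluorescence ratio is a statistical outlier from its plate by either plate-standardised score or position-corrected B-score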
CYP2C9 act: human CYP2C9 activators, primary screen, biochemical, luminescence. recombinant CYP2C9, luciferin-H conversion; stronger effect = higher value; factor 1 = untreated enzyme, 0 = blocked. hit rate 1.4% among 96,000. activation factor at 5 µM. Cytochrome P450 2C9 (Homo sapiens), P11712. AID 1024, 2008;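 active means activation factor of 2 or more for CYP2C9 at a 5 µM dose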;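 further: 0 = sulfaphenazole-blocked wells and 1 = vehicle-only wells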
CYP2C19 inh: blockers of cytochrome P450 2C19 activity – biochemical, luminescence, ADME assay, primary screen; CYP2C19 Supersomes, luciferin-H EGE luminescence, 30 min; inhibition, % at 5 µM; hit rate 21% among 96,000;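 active means CYP2C19 inhibition above a set limit at 5 µM in the primary screen, cut at about 50% in these data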;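 further: plate controls were negative control wells for no effect and 2.5 mM tranylcypromine positive control for full effect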
Target sequence (P33261 whole entry, looked up): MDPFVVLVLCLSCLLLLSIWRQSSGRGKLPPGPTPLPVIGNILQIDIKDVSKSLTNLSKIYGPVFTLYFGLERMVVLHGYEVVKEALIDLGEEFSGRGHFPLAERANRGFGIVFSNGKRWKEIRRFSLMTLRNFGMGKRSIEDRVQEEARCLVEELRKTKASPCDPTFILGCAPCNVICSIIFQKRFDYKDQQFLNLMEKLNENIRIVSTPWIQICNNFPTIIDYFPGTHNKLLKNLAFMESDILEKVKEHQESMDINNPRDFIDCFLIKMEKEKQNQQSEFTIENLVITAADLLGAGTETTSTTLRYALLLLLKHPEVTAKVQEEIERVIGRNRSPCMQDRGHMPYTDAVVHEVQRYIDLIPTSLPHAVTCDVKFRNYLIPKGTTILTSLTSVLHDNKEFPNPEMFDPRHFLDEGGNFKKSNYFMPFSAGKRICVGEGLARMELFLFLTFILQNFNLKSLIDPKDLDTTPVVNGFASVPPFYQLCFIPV
CYP2C19 activ: human CYP2C19 activators, primary screen, biochemical, luminescence. activation factor at 5 µM. AID 1025, 2008. recombinant CYP2C19, luciferin-H EGE luminescence; stronger effect = higher value; 0 = fully inhibited enzyme, 1 = untreated enzyme. 96,000 tested, under 10 active;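 active means activation factor of at least 2 at 5 µM in the primary screen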;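 further: 0 = wells with 2.5 mM tranylcypromine and 1 = vehicle-only wells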
Active calls of the source: *; x = not tested or not shown.

SMILES	CYP2C9 inh	Cav32 inh	CYP2C9 act	CYP2C19 inh	CYP2C19 activ
OC(CNc1ccccc1)COc1ccc(OCC(O)CNc2ccccc2)cc1 (stereo not drawn)	66.9*	-0.451	0.3	12.8	0.9
CCCSc1nc2sc3c(c2c(=O)[nH]1)CCN(Cc1ccccc1)C3	34.0	-5.86*	0.7	10.7	0.9
CC1=C(C(=O)NCCc2ccc(C)cc2)C2(CCC(C)CC2)OC1=O (stereo not drawn)	x	0.0927	x	x	x
CC(C)(C)N(Cc1ccccc1)C(=O)c1ccc2c(c1)OCCO2	21.8	-4.32*	0.8	11.4	0.9
N#C/C(=C/c1ccc(Sc2nc3ccccc3[nH]2)o1)c1ccccc1F	90.2*	-2.93	0.1	94.6*	0.1
COc1ccc(S(=O)(=O)NCCCCCC(=O)NCCCN2CCOCC2)cc1	11.0	0.942	0.9	2.5	1
O=[N+]([O-])c1cccnc1N1CCC(c2cc(-c3ccc(Cl)cc3Cl)n[nH]2)CC1	85.3*	-0.494	0.1	37.0	0.6
CCCOc1ccccc1N/C(=N/c1nc(C)cc(C)n1)NC(=O)COc1ccc(OC)cc1	92.4*	-4.96*	0.1	89.8*	0.1
O=[N+]([O-])c1ccc(OCc2cn([C@@H](CO)c3ccccc3)nn2)c(Br)c1	x	-1.31	x	x	x
O=S(=O)(Nc1ccc(S(=O)(=O)N2CCCCCC2)cc1)c1cccs1	90.6*	-2.66	0.1	-18.4	1.2
CCOC(=O)Cn1c(=O)oc2cc(S(=O)(=O)N3CCc4ccccc43)ccc21	74.1*	x	0.3	66.8*	0.3
CSCCC(NC(=O)c1ccco1)C(=O)OC(C)C(=O)NC(=O)NC1CCCCC1 (stereo not drawn)	65.2*	-1.96	0.3	31.1	0.7
CCCN1CCC(NC(=O)Nc2ccccc2C(=O)OC)CC1	5.7	0.547	0.9	-3.5	1
N=c1ccn(Cc2ccc(Cl)cc2Cl)cc1	10.7	-0.182	0.9	0.0	1
CCn1c(-c2ccc(C)cc2)n[nH]c1=S	32.1	-0.0953	0.7	45.0	0.6
Clc1cc(Cl)cc(C2=NC(Cc3ccccc3)CO2)c1 (stereo not drawn)	x	-0.203	x	x	x
CCCCNCc1cc(Br)c(OCC(=O)N2CCOCC2)c(OC)c1	-2.2	0.662	1	-4.6	1
COc1cccc(OCC(=O)Nc2ccccc2NC(C)=O)c1	-2.2	x	1	76.0*	0.2
CCOC(=O)c1[nH]c(C)c(/C(O)=C2\C(=O)C(=O)N(CCN3CCOCC3)C2c2cccs2)c1C (stereo not drawn)	-1.6	-0.0164	1	28.6	0.7
CC(=O)c1c(C)[nH]c(C(=O)OCCCCN2C(=O)c3ccccc3C2=O)c1C	70.3*	-2.26	0.3	40.3	0.6
CCOC(=O)CC(N)c1ccc2c(c1)OCO2 (stereo not drawn)	8.4	0.187	0.9	52.3*	0.5
CCCCN(C(=O)c1ccc(Cl)cc1)C1CC2CCC(C1)N2C (stereo not drawn)	-3.0	0.32	1	21.9	0.8
CCOCCCNCC(=O)Nc1ccccc1N1CCOCC1	-21.9	1.44	1.2	0.4	1
COCCOC(=O)C1=C(C)OC(N)=C(C#N)C1c1ccco1 (stereo not drawn)	x	0.953	x	x	x
COc1ccc(-c2nn(-c3ccccc3)cc2/C=N/NC(=O)c2ccc3c(c2)OCO3)cc1	69.7*	x	0.3	37.1	0.6
SMILES	CYP2C9 inh	Cav32 inh	CYP2C9 act	CYP2C19 inh	CYP2C19 activ
CCn1c(SCC(=O)NCc2ccccc2)nnc1-c1c[nH]c2ccccc12	80.9*	0.395	0.2	77.4*	0.2
CCCC(=O)NC(Nc1ccccc1F)C(Cl)(Cl)Cl (stereo not drawn)	56.7*	-0.172	0.4	53.1*	0.5
CC(C)CC(NC(=O)C(NC(=O)OC(C)(C)C)C(C)C)C(=O)N1CCCC1C(N)=O (stereo not drawn)	3.0	-0.539	1	-0.9	1
C=CCn1c(SCC(=O)Nc2ccccc2OC)nnc1-c1ccccn1	x	0.154	x	x	x
Cc1ccc(S(=O)(=O)N2CCOCC2)cc1NC(=O)c1cc2c(s1)CCC2	63.8*	x	0.4	51.9*	0.5
c1cc(CN2CCCCC2)cc(OCCCNc2nc3ccccc3s2)c1	x	-4.34*	x	x	x
Cc1ccc(N2CCCCn3c2nc2c3c(=O)n(CC(=O)O)c(=O)n2C)cc1	-12.7	0.47	1.1	-21.9	1.2
CCC(NC(=O)OC(C)(C)C)C(=O)Oc1ccc2c3c(c(=O)oc2c1)CCC3 (stereo not drawn)	-78.1	-0.017	1.8	7.8	0.9
O=C(NC1CCCCC1)C1CN(S(=O)(=O)c2ccccc2)CCN1S(=O)(=O)c1ccccc1 (stereo not drawn)	16.4	0.0258	0.8	12.1	0.9
CCOC(=O)N1CCN(CC(=O)Nc2c(C(=O)OC)[nH]c3cc(C)ccc23)CC1	5.9	1.17	0.9	2.3	1
CCCOc1ccc(C(C(=O)OCCN(CC)CC)c2ccccc2)cc1 (stereo not drawn)	11.4	0.992	0.9	0.3	1
COC(=O)N1[C@H](C)C=C[C@]1(Cc1ccccc1)C(=O)O	x	0.398	x	x	x
CC(=O)c1cccc(NC(=O)C2CCN(S(=O)(=O)c3ccccc3)CC2)c1	8.5	0.886	0.9	67.5*	0.3
O=C(Cn1c(C(F)(F)F)nc2ccccc21)c1ccc(F)cc1	30.8	x	0.7	46.6	0.5
Cc1ccc(S(=O)(=O)NC(C)C(c2cccs2)N2CCOCC2)cc1 (stereo not drawn)	x	0.0558	x	x	x
C=CCn1c(-c2cccs2)nc2nc3ccccc3nc21	22.3	1.21	0.8	8.3	0.9
c1cnc(SCCOc2cccc3ccccc23)nc1	-46.7	-4.14	1.5	56.7*	0.4
Cc1ccc(C)c2[nH]c(=O)c(CN(CC3CCCO3)C(=O)NC3CCCCC3)cc12 (stereo not drawn)	72.5*	-0.869	0.3	28.9	0.7
C=CCn1c(Cc2ccc(OC)cc2)nnc1SCC(=O)NCCc1ccccc1	30.5	-0.421	0.7	26.3	0.7
Cc1ccccc1-n1c(Cn2c(=O)sc3ccccc32)nnc1SCC(=O)Nc1nccs1	x	-0.235	x	x	x
CCCCN=C(C)c1c(O)c2ccccc2oc1=O	55.6*	-0.0314	0.4	84.9*	0.2
Cc1cccc(OCCN2CSC(=S)N(C)C2)c1	87.7*	x	0.1	78.7*	0.2
COc1ccccc1C(=O)Nc1ccc2c(c1)OCO2	14.3	-0.666	0.9	89.8*	0.1
COc1ccc(OC(=O)CCCN2C(=O)c3ccccc3C2=O)cc1	6.6	0.535	0.9	52.9*	0.5
COc1ccc(C(=O)NC2CCN(CC(=O)Nc3cccc(C)c3)CC2)cc1OC	x	2.24	x	x	x
CCCCN(CCCC)c1ccc(C(=O)c2ccccc2C(=O)O)c(O)c1	64.3*	-3.21	0.4	35.0	0.7
